# Test results: article PMC5540273 (PLoS ONE, 2017)
# System: TIE1
# Conditions: concentration: 1 μM, replicates: in singlicate; n = 1
# 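Note: KINOMEscan kinase panel screen.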
row,Compound,%Inh
1,CCn1c(-c2nonc2N)nc2c(-c3ccccc3)ncc(OCCCN)c21.O=C(O)C(F)(F)F.O=C(O)C(F)(F)F [GSK260205],70%
2,Cc1ccc(-c2ccc3occ(-c4ccc(S(C)=O)cc4)c3c2)nn1 (stereo not drawn),0%
3,Cn1cc(-c2ccc3c(c2)CCN3C(=O)Cc2cc(F)cc(F)c2F)c2c(N)ncnc21 [GSK2634140],76%
4,COc1ccc(C)c(Nc2ccnc(Nc3ccc(-c4cnc[nH]4)cc3)n2)c1.Cl [GW784041],0%
5,c1ccc(Oc2ccc(Nc3ccnc4cc(-c5ccc(CN6CCCCC6)o5)ccc34)cc2)nc1 [GW567143],23%
6,CN(c1ccc(F)c(NC(=O)c2cccc(OC(C)(C)C#N)c2Cl)c1)c1ccc2nc(NC(=O)C3CC3)sc2n1,67%
7,COc1cc(Nc2nccc(N3CCC(NS(=O)(=O)c4ccc(NC(C)=O)cc4)CC3)n2)cc(OC)c1OC [GSK1379825],63%
8,Cc1ccc(C)c(NC(=O)Nc2ccc(C)c(-c3ccc(C(=O)Nc4ccncc4)cc3)c2)c1 [GSK1398473],0%
9,CCNc1nccc(-c2c(-c3ccc(F)cc3)ncn2C2CCN(C)CC2)n1,100%
10,Cc1ccc(NC(=O)c2cccc(N3CCCCC3)c2)cc1-c1ccc(C(=O)NCC2CC2)cc1 [GSK1917008],1%
11,Cl.Cl.NCC(NC(=O)c1cc(-c2cccnc2)c(-c2ccnc3[nH]ccc23)s1)c1ccccc1 (stereo not drawn) [GSK1323434],19%
12,COc1cccc(-c2nc(-c3ccccc3)[nH]c2-c2ccncc2)c1 [SB-610250],0%
13,Cn1cc(-c2cnc(N)c3c(-c4ccc5c(c4)CCN5C(=O)Cc4ccccc4)csc23)cn1 [GSK2593074],84%
14,CN(C)CCNS(=O)(=O)c1ccc(-c2ccnc3[nH]ccc23)cc1 [GSK977620],32%
15,O=C(Nc1n[nH]c2nc(-c3cccc(O)c3)ccc12)C1CC1 [SB-711805],0%
16,Nc1cccc(-c2ccc3c(N)n[nH]c3c2)c1 [GSK2193613],6%
17,Cl.O=C(Nc1ccc(Oc2ccc3[nH]c(NC(=O)c4ccco4)nc3c2)cc1)Nc1cc(C(F)(F)F)ccc1F [GW683134],100%

row,Compound,%Inh
1,COc1cccc2c(-c3ccncc3)c(-c3ccc(F)cc3)nn12 [GW468513],33%
2,COc1cc(Nc2ccnc3cc(-c4ccncc4)ccc23)cc(OC)c1OC.Cl [GW494610],19%
3,O=C(O)C(F)(F)F.O=c1[nH]ccc2nc(N[C@@H]3CCNC3)nc(Nc3ccc4c(c3)S(=O)(=O)CC4)c12 [GSK2181306],0%
4,Cl.N#CCc1ccc(Nc2nccc(Nc3ccc(Oc4ccccc4)cc3)n2)cc1 [GW639905],2%
5,Cc1ccc(O)cc1Nc1ccnc2cc(-c3ccc(CN4CCCCC4)o3)ccc12 [GW557777],61%
6,Cl.Cl.NC(CNC(=O)c1cc(Br)c(-c2ccnc3[nH]ccc23)s1)c1ccccc1 (stereo not drawn) [GSK1322949],33%
7,CN(c1ccc2c(c1)nc(NCc1ccccc1)n2C)c1ccnc(Nc2ccc(CS(C)(=O)=O)cc2)n1.Cl [GW811603],88%
8,Cc1ccc(O)cc1Nc1ccnc2ccc(C(C)(C)C)cc12 [GW856805],38%
9,COC(=O)Nc1nc2ccc(Oc3ccc(NC(=O)Nc4cc(C(F)(F)F)ccc4F)cc3)cc2[nH]1.Cl [GW654607],97.7%
10,Cn1cc(-c2ccc3c(c2)CCN3C(=O)Cc2cc(F)cc(C(F)(F)F)c2)c2c(N)ncnc21 [GSK2635225],87%
11,COc1cccc(CC(=O)N2CCc3cc(-c4cn(C)c5ncnc(N)c45)ccc32)c1 [GSK2608899],82%
12,N#Cc1cnc2cc(-c3cnc(CNCCN4CCOCC4)s3)ccc2c1Nc1ccc(Oc2ccccc2)cc1 [GW664114],11%
13,O=C(Nc1n[nH]c2cc(-c3cccs3)ccc12)C1CC1 [SB-731284],0%
14,CN(C)CCOc1ccc(-c2cc(-c3ccc(Cl)c(O)c3)c(-c3ccncc3)[nH]2)cc1.Cl.Cl [SB-684387],4%
15,Cc1cccc(Nc2nc(NCCN)ncc2C(N)=O)c1 [GSK1292139],0%
16,COC(=O)Nc1nc2cc(Oc3ccc(NC(=O)Nc4cccc(SC)c4)cc3)ccc2[nH]1.Cl [GW697999],96.5%
